# Measured values reported in the supplement of paper PMC6555819.
# What was measured:
# Experiment in all cases: PBM binding z-score (relative to random genomic background probes); higher = stronger binding; sequences stand for … in GC…GCGATTGACAGCGTAGAATGAAGG
# [1] = test system: PPARg:RXRa DBDmut IVT, anti-RXR (DBD mutation: RXRa K156A/R161A, NR concentration 270 nM, RXRa partner concentration 90 nM)
# Outline: (§1)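 Binding z-scores were set against random background probes. The data came from custom Agilent 4×180K protein-binding microarrays carrying double-stranded probes with 34-nt variable regions, incubated 1 h with ligand-free nuclear receptor dimers. Partner-specific antibodies detected binding, and scanned fluorescence was regression-normalized.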
# [2] = test system: PPARg:RXRa IVT, anti-PPARg (NR concentration 270 nM, RXRa partner concentration 90 nM)
# Outline: as §1
# [3] = test system: PPARg DBDmut:RXRa IVT, anti-PPARg (DBD mutation: PPARg1 K132A/R137A, NR concentration 270 nM, RXRa partner concentration 90 nM)
# Outline: as §1
# [4] = test system: PPARg DBDmut IVT, anti-PPARg (DBD mutation: PPARg1 K132A/R137A, NR concentration 270 nM)
# Outline: as §1
# [5] = test system: PPARg homodimer (NR concentration 180 nM)
# Outline: as §1
# [6] = test system: PXR:RXRa (NR concentration 270 nM, RXRa partner concentration 90 nM)
# Outline: as §1
# [7] = test system: PXR homodimer (NR concentration 270 nM)
# Outline: as §1
# [8] = test system: RARa:RXR (NR concentration 270 nM, RXRa partner concentration 90 nM)
# Outline: as §1
# [9] = test system: RARa homodimer (NR concentration 270 nM)
# Outline: as §1
# [10] = test system: RARb:RXRa (NR concentration 270 nM, RXRa partner concentration 90 nM)
# Outline: as §1
Sequence,PBM binding z-score [1],PBM binding z-score [2],PBM binding z-score [3],PBM binding z-score [4],PBM binding z-score [5],PBM binding z-score [6],PBM binding z-score [7],PBM binding z-score [8],PBM binding z-score [9],PBM binding z-score [10]
CCGACTGGGGCAAGGTTAGCATAACGCACAGCCA,2.73,2.99,-1.11,-0.288,0.409,-0.179,-0.316,-0.0446,-0.606,1.22
AGAATGACGTTACCAAAGATCAGGGAAACGCTTG,-0.672,-0.0252,0.249,0.258,0.216,-0.527,-0.0125,-0.159,0.157,-0.301
GGAACGAGGGCAAGTTGAAAGCAGAGTTTGATGG,3.88,2.91,-0.0232,-0.635,0.201,0.652,0.377,0.519,-0.328,2.53
CTACCAAGGTGAACAAGGACGTTGATTACTATTC,2.52,2.17,0.0703,0.657,0.761,0.356,0.295,0.5,0.187,1.55
TCGAGTAGGTTAGGGGCATTCGGAATGGCGTCGA,1.94,1.69,-0.634,-0.223,0.203,0.507,-0.0899,0.497,-0.724,1.09
TCTTGTAGATCAGCAGGTTAAAAAAGCTGGCCAA,1.58,0.467,-0.542,0.0495,0.159,0.148,-0.197,0.613,-0.11,0.0554
TCTGCTAGGTCAACGATGGTTAGCTAATCTGCTA,4.04,4.11,0.206,0.0855,0.625,1.24,-0.803,2.11,-0.888,4.14
TAGCCTAGGTCAATGGGCCAGTATAGTACGCATC,1.98,3.19,-0.338,-0.429,0.9,0.686,-0.285,1.56,0.0956,3.67
TCGAGTAGGTTACCAAAGGGGCATTCAGCTTTCT,3,2.74,0.155,0.119,0.4,0.735,-0.508,0.81,-0.941,1.37
ATCGAAAGGTCGAGGTGAATATAGAGAAAGGGAA,0.454,2.9,1.3,0.685,1.72,2.6,0.39,3.39,1.13,4.2
CCTATTAGTTGACCATAAGGGCAACGGAAGCTCG,0.458,0.449,0.427,0.782,2.06,0.568,0.623,0.736,1.45,1.54
ACTAGCACGCCAAGTTTGGGTCACTCAAACAAAG,-0.764,0.325,-0.643,-0.578,0.00723,0.524,-0.537,0.981,-0.534,1
AGAATGAGGTTACCAAAGATCGGGGAAACGCTTG,4.19,3.16,0.767,-0.00143,0.441,1.3,-0.247,1.86,-0.246,2.09
CGAACCAGGGCATGAGTTGATAGCAAATGCCGAT,2.9,2.29,-0.69,0.106,0.228,-0.0525,-0.0221,-0.0885,-0.263,1.02
AGAATGAGGTTACCAAAGATCAGGGATACGCTTG,3.77,3.44,1.54,0.614,0.494,1.38,-0.284,2.04,0.01,1.98
CCTACTGGGCCATCATGTCATTGATATCAACGTT,4.06,4.28,0.246,0.754,0.785,-0.129,0.119,0.097,-0.0554,0.332
CCTCGAAGGACAGAAGGTCAGAGCTGTCCGCTTT,-0.0695,-0.0413,-0.921,-1.97,1.14,1.08,-0.321,1.83,0.748,3.06
CTGACTGGGGCAAGGTTACCATAACGCACAGCCA,4.8,5.05,0.266,0.0884,0.436,0.519,0.00598,0.987,0.104,1.86
ACTTACGGGTCAACGAGGTTAGAGCACGCGTATA,3.74,4.28,0.679,0.825,2.64,4.7,1.33,4.99,0.957,4.2
CCTACTGGACCAAAGGTCATTGATTCCAATGCTC,3.51,5.62,0.797,0.872,3.81,5.47,3.17,5.95,2.78,4.48
TTACCAAGGTGAAGGTCGCTGATCCCTCTGTAGA,1.76,3.41,-0.525,-0.735,0.05,0.966,-0.523,1.56,-0.643,2.5
GCAAGTTGGTCAGTAAAAGGTCACACACCGGTCG,1.27,2.7,0.611,0.159,4.55,5.2,1.01,5.84,1.75,4.17
TCTTGTAGATCAAGCAGGTTAAGAAGGCCTGAGT,1.58,0.43,0.564,0.0402,0.079,0.386,0.0272,0.642,-0.212,0.128
TCATATAGGTAATCCAGGTGAAAGTCGGCATCTA,4.8,4.82,1.66,1.21,1.69,0.657,0.114,1.28,0.866,0.724
ACTATTAGTTGACACGAGGGCAACCGATAGGTTG,0.272,1.04,0.784,0.778,0.695,1.75,0.634,1.74,0.708,1.59
